According to PubChem BioAssay (EPA / NIEHS):
Records with an inconclusive call do not appear. Calls of active or inactive are those of the source. The calls were made as follows, unless noted: active = hit-call score of the fitted dose curve at least 0.9, where 1 is the maximum; inconclusive = response in the unintended direction; inactive = score below 0.9.

Columns and labels:
[1] = ATG_TAL_CIS: Attagene CIS-FACTORIAL HepG2 Assay for human TAL Basal Promoter (AID 2282966; active = hit-call score of the fitted dose curve at least 0.9, where 1 is the maximum; inactive = score below 0.9;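 also: background control endpoint measuring basal TAL promoter reporter mRNA not a specific factor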); details: HepG2 Attagene cis-factorial TAL promoter reporter; actives raise or lower the signal
Summary of the method: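 Background-control endpoint: basal TAL promoter reporter transcripts in transiently transfected HepG2, measured 24 h after dosing. Read-out by RT-PCR with fluorescent primer extension and capillary electrophoresis; gain or loss of signal fitted relative to DMSO.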

[2] = ATG_VDRE_CIS: Attagene CIS-FACTORIAL HepG2 Assay for human Vitamin D Receptor Element (VDRE) (AID 2282968; active = hit-call score of the fitted dose curve at least 0.9, where 1 is the maximum; inactive = score below 0.9); details: HepG2 VDRE cis-reporter transcription, actives raise or lower the signal
Summary of the method: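 Readout is VDRE-driven reporter mRNA reflecting endogenous factor activity in human HepG2 cells, sampled 24 h post-dose. Quantification used labelled RT-PCR products separated by capillary electrophoresis; bidirectional analysis relative to DMSO.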

[3] = biological target: Nuclear receptor subfamily 1 group I member 3 (Homo sapiens) (UniProt Q14994); assay: ATG_CAR_TRANS: Attagene TRANS-FACTORIAL HepG2 Assay for human Constitutive Androstane Receptor (CAR) (AID 2282969); details: HepG2 Attagene TRANS-FACTORIAL CAR reporter;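 also: activators raise reporter mRNA above DMSO so AC50 marks induction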
Sequence of Nuclear receptor subfamily 1 group I member 3 (Homo sapiens) (Q14994 whole entry, looked up, the tested form may be a part): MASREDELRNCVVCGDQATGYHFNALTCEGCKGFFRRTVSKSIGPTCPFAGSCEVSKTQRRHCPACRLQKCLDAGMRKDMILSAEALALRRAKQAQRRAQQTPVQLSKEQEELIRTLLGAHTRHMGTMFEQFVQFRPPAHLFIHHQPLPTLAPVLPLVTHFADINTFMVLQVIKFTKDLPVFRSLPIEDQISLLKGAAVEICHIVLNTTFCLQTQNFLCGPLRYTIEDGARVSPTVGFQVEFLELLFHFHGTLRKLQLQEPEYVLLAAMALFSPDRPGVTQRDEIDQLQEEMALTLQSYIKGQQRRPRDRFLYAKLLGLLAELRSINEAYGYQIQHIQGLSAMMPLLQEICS
Summary of the method: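 Signal is reporter mRNA induction relative to DMSO, measured 24 h after dosing by RT-PCR with fluorescent primer extension and capillary electrophoresis. Human HepG2 liver cells carried transiently transfected chimeric NR-Gal4/GAL4-UAS reporter constructs.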

[4] = biological target: Steroid hormone receptor ERR1 (Homo sapiens) (UniProt P11474); assay: ATG_ERRa_TRANS: Attagene TRANS-FACTORIAL HepG2 Assay for human Estrogen-Related Receptor alpha (ERRa) (AID 2282971); details: HepG2 Attagene TRANS reporter, ERRa transactivation
Sequence of Steroid hormone receptor ERR1 (Homo sapiens) (P11474 whole entry, looked up, the tested form may be a part): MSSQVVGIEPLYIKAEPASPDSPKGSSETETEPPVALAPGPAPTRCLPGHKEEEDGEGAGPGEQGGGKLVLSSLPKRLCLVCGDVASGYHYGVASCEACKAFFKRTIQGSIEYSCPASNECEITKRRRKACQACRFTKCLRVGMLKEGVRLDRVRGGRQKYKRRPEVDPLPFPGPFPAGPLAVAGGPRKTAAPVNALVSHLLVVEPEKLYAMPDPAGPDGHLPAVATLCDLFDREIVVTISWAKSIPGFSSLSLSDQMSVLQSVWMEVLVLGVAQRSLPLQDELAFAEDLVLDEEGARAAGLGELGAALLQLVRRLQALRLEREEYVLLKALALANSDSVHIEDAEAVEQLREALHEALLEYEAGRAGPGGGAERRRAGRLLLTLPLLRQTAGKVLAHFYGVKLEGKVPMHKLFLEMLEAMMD
Summary of the method: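 Reporter transcripts from ERRa-Gal4 chimera activity measured in transiently transfected human HepG2 cells 24 hours after dosing, using RT-PCR with 6-FAM primer extension, HpaI digestion and capillary electrophoresis; DMSO is baseline.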

[5] = biological target: X-box-binding protein 1 (Homo sapiens) (UniProt P17861); assay: ATG_Xbp1_CIS: Attagene CIS-FACTORIAL HepG2 Assay for human X-box Binding Protein 1 (XBP1) (AID 2282972; active = hit-call score of the fitted dose curve at least 0.9, where 1 is the maximum; inactive = score below 0.9); details: HepG2 XBP1 cis-element reporter, Attagene multiplex; actives raise or lower the signal
Sequence of X-box-binding protein 1 (Homo sapiens) (P17861 whole entry, looked up): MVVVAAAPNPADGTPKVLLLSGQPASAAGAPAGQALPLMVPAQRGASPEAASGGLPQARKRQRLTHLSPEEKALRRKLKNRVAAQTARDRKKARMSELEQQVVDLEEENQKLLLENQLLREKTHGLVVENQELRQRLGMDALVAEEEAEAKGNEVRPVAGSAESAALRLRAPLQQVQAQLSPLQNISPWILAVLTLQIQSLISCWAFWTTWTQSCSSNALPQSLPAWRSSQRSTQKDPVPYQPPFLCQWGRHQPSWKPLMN
Summary of the method: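 Reporter transcripts were quantified by RT-PCR with fluorescent primer extension and capillary electrophoresis after 24 h chemical exposure. Cells: transiently transfected HepG2 carrying cis-regulated reporter constructs; data fitted bidirectionally relative to DMSO.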

[6] = ATG_M_19_TRANS: Attagene TRANS-FACTORIAL HepG2 Assay for M19 Transcription Factor (Internal Marker) (AID 2282974); details: HepG2 Attagene TRANS-FACTORIAL M19 internal marker reporter
Summary of the method: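 Gain-of-signal in reporter mRNA, relative to DMSO, was scored from capillary electrophoresis fluorescence. HepG2 cells carried transiently transfected multiple reporter transcription units and were incubated with test chemicals for 24 h.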

[7] = ATG_Hpa5_TRANS: Attagene TRANS-FACTORIAL HepG2 Assay for human GAL4-Hpa5 Hepatocyte Transcription Factor Basal Promoter (AID 2282975); details: HepG2 Attagene GAL4-Hpa5 transcription reporter;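 also: hits are increases in reporter mRNA over DMSO baseline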
Summary of the method: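 Gain-of-signal versus DMSO is fitted for reporter mRNA quantified by RT-PCR and capillary electrophoresis after 24 h exposure. This endpoint is an internal background marker in transiently transfected HepG2 cells carrying GAL4-UAS reporter units.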

[8] = biological target: Estrogen-related receptor gamma (Homo sapiens) (UniProt P62508); assay: ATG_ERRg_TRANS: Attagene TRANS-FACTORIAL HepG2 Assay for human Estrogen-Related Receptor gamma (ERRg) (AID 2282977); details: HepG2 Attagene TRANS reporter, ERRg transactivation;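 also: hits increase reporter signal over DMSO so potencies reflect activators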
Sequence of Estrogen-related receptor gamma (Homo sapiens) (P62508 whole entry, looked up, the tested form may be a part): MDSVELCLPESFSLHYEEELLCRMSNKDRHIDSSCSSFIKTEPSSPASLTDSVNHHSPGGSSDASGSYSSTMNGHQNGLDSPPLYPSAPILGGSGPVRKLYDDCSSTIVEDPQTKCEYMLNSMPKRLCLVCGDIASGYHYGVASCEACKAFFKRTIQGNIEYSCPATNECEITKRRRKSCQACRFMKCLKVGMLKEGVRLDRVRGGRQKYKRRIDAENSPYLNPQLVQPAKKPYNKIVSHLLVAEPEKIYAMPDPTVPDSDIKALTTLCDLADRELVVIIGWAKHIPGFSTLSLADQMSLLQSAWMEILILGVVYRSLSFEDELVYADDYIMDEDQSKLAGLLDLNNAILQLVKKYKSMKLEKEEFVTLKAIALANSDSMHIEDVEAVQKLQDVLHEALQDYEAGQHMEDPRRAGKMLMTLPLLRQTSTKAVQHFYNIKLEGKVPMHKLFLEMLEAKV
Summary of the method: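 Exogenous NR-Gal4 chimera activity measured as reporter transcript induction after 24 h in transiently transfected HepG2 cells. RNA reverse-transcribed, PCR-amplified, 6-FAM-labelled and resolved by capillary electrophoresis; increase over DMSO baseline.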

[9] = biological target: Glucocorticoid receptor (Homo sapiens) (UniProt P04150); assay: ATG_GR_TRANS: Attagene TRANS-FACTORIAL HepG2 Assay for human Glucocorticoid Receptor (GR) (AID 2282978); details: HepG2 Attagene TRANS GR reporter, mRNA transcription;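 also: activators score as hits since higher reporter transcript over DMSO is fitted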
Sequence of Glucocorticoid receptor (Homo sapiens) (P04150 whole entry, looked up, the tested form may be a part): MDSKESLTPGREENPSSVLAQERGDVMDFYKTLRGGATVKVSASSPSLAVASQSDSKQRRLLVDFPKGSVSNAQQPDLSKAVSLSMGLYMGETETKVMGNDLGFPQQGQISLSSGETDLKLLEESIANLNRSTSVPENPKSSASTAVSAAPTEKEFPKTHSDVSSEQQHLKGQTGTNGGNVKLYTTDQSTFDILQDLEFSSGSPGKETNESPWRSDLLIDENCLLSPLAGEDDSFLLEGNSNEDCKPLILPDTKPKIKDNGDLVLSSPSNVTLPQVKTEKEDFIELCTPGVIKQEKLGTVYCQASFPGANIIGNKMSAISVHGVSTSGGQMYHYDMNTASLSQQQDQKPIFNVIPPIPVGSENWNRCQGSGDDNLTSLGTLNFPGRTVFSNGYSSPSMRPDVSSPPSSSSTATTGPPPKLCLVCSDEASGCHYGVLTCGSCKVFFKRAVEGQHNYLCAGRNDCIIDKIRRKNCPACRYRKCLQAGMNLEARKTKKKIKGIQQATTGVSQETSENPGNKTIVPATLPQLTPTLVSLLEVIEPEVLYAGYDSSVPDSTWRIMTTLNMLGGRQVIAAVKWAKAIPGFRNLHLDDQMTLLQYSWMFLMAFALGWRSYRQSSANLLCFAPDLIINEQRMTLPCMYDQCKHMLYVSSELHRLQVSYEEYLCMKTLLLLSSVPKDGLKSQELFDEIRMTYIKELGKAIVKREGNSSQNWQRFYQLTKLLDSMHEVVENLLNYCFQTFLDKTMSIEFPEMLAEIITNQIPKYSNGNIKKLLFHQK
Summary of the method: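 HepG2 transient transfection, multiple reporter units, GAL4-UAS under NR-GAL4 chimera control. 24 h treatment. Reporter mRNA by RT-PCR/CE fluorescence, DMSO as negative control.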

[10] = biological target: Bile acid receptor (Homo sapiens) (UniProt Q96RI1); assay: ATG_FXR_TRANS: Attagene TRANS-FACTORIAL HepG2 Assay for Farnesoid X Receptor (FXR) (AID 2282979); details: HepG2 Attagene TRANS FXR-GAL4 reporter transcription;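 also: hits raise reporter mRNA above DMSO so AC50 marks FXR activation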
Sequence of Bile acid receptor (Homo sapiens) (Q96RI1 whole entry, looked up, the tested form may be a part): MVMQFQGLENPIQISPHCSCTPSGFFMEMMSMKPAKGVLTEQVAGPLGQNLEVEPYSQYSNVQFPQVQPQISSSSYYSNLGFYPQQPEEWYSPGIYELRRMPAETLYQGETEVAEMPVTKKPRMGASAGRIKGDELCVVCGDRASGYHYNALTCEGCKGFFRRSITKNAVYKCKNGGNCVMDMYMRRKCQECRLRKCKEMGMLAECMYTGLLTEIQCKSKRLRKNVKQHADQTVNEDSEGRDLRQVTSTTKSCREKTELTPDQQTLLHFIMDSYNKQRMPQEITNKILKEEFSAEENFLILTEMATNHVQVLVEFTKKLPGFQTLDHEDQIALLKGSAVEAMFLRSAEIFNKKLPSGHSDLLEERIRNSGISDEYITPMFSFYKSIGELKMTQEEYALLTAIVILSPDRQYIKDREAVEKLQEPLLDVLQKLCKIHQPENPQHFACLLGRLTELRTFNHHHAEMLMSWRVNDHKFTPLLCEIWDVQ
Summary of the method: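 Reporter transcripts from transfected HepG2 cells were measured 24 h after dosing, using RT-PCR with capillary electrophoresis of 6-FAM-labelled fragments. The read-out reflects activity of exogenous FXR-Gal4 chimera on GAL4-UAS units, with induction relative to DMSO.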

[11] = biological target: Oxysterols receptor LXR-beta (Homo sapiens) (UniProt P55055); assay: ATG_LXRb_TRANS: Attagene TRANS-FACTORIAL HepG2 Assay for human Liver X Receptor beta (LXRb) (AID 2282981); details: HepG2 Attagene TRANS GAL4-LXRb reporter, mRNA
Sequence of Oxysterols receptor LXR-beta (Homo sapiens) (P55055 whole entry, looked up, the tested form may be a part): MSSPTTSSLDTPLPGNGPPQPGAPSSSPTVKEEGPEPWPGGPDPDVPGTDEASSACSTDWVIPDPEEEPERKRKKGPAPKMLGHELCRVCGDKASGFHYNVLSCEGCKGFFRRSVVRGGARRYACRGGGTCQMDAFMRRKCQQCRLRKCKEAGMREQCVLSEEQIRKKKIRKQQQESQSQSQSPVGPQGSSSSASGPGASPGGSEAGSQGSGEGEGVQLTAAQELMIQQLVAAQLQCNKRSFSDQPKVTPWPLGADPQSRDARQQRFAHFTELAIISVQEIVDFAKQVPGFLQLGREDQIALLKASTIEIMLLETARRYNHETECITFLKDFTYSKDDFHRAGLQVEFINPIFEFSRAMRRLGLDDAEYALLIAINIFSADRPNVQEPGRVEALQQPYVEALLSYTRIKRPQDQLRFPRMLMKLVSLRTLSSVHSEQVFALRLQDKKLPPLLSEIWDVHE
Summary of the method: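 After 24 h chemical treatment of transfected HepG2 cells carrying exogenous NR-Gal4 chimeras, reporter mRNA was quantified by fluorescent RT-PCR and capillary electrophoresis; activity taken as increase over DMSO controls.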

[12] = biological target: Hepatocyte nuclear factor 4-alpha (Homo sapiens) (UniProt P41235); assay: ATG_HNF4a_TRANS: Attagene TRANS-FACTORIAL HepG2 Assay for human Hepatocyte Nuclear Factor 4 alpha (HNF4a) (AID 2282982); details: HepG2 HNF4a transactivation reporter, mRNA readout
Sequence of Hepatocyte nuclear factor 4-alpha (Homo sapiens) (P41235 whole entry, looked up, the tested form may be a part): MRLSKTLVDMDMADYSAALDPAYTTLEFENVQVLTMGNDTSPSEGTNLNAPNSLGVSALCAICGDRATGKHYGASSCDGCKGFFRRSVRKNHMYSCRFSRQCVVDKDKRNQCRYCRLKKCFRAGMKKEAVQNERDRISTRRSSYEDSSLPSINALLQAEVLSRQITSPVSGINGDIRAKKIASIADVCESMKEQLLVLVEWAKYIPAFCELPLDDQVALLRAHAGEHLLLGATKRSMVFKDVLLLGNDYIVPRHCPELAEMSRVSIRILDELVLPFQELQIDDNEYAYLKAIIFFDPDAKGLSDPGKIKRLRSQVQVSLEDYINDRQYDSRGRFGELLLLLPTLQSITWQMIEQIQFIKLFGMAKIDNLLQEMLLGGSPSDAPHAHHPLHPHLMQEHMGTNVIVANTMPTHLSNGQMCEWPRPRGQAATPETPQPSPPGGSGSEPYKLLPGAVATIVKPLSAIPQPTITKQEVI
Summary of the method: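 Activity of an exogenous HNF4a–Gal4 fusion scored as induced GAL4-UAS reporter transcripts after 24 h chemical exposure of transfected human HepG2 cells. Read-out via RT-PCR with 6-FAM labelling and capillary electrophoresis; rise over DMSO baseline.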

[13] = ATG_M_32_TRANS: Attagene TRANS-FACTORIAL HepG2 Assay for M32 Transcription Factor (Internal Marker) (AID 2282984); details: HepG2 Attagene TRANS M32 internal marker reporter
Summary of the method: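 Internal background reporter in transfected HepG2: after 24 h chemical exposure, RNA reverse-transcribed, reporter cDNA amplified, fluorescently labelled and HpaI-cut, then sized by capillary electrophoresis. Gain of signal fitted against DMSO control.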

[14] = ATG_M_06_TRANS: Attagene TRANS-FACTORIAL HepG2 Assay for M06 Transcription Factor (Internal Marker) (AID 2282983); details: HepG2 Attagene TRANS M06 internal marker reporter
Summary of the method: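 Background-control reporter readout: after 24 h chemical exposure of transiently transfected HepG2 (GAL4-UAS reporter units), mRNA quantified by RT-PCR with fluorescent labeling and capillary electrophoresis. Gain-of-signal fitting against DMSO baseline.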

[15] = biological target: Nuclear receptor subfamily 4 group A member 2 (Homo sapiens) (UniProt P43354); assay: ATG_NURR1_TRANS: Attagene TRANS-FACTORIAL HepG2 Assay for human Nuclear Receptor Related Protein 1 (NURR1) (AID 2282985); details: HepG2 Attagene TRANS reporter, mRNA readout
Sequence of Nuclear receptor subfamily 4 group A member 2 (Homo sapiens) (P43354 whole entry, looked up, the tested form may be a part): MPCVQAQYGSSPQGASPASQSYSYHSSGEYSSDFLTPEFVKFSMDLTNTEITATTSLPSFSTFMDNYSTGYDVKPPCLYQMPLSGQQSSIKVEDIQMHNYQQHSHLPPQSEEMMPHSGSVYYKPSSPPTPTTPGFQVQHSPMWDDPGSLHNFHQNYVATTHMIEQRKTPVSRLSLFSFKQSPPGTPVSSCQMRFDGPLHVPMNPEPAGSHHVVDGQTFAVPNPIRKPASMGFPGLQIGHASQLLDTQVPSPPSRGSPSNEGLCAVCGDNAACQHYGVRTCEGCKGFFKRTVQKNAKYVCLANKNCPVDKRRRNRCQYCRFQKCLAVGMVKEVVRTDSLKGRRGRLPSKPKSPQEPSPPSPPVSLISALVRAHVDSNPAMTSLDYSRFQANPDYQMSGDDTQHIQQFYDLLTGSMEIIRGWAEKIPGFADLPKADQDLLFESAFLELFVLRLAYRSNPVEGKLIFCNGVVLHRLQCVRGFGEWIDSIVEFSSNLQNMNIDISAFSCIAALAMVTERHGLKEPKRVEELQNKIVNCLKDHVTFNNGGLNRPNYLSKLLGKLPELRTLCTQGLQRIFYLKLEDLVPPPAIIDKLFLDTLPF
Summary of the method: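 Reporter transcript induction, measured by RT-PCR with fluorescent labelling, HpaI digestion and capillary electrophoresis, after 24 hr dosing of human HepG2 cells transiently expressing an exogenous NR-Gal4 fusion with GAL4-UAS-driven reporters; DMSO as baseline.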

[16] = biological target: Androgen receptor (Homo sapiens) (UniProt P10275); assay: ATG_AR_TRANS: Attagene TRANS-FACTORIAL HepG2 Assay for human Androgen Receptor (AR) (AID 2282973); details: HepG2 Attagene TRANS-FACTORIAL AR reporter transcription
Summary of the method: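 Transcriptional activity of an exogenous AR–Gal4 fusion read as GAL4-UAS reporter transcript levels in transfected human HepG2 cells after 24 h dosing. Detection via RT-PCR, 6-FAM labelling, HpaI digest and capillary electrophoresis; increase over DMSO baseline.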

[17] = ATG_GAL4_TRANS: Attagene TRANS-FACTORIAL HepG2 Assay for GAL4 (Internal Marker) (AID 2282976); details: HepG2 Attagene TRANS GAL4 internal marker reporter
Summary of the method: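 In transfected human HepG2 liver cells dosed 24 h, GAL4 reporter mRNA serves as a baseline marker. Detection by RT-PCR with fluorescent capillary electrophoresis, activity fitted upward relative to DMSO.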

[18] = biological target: Oxysterols receptor LXR-alpha (Homo sapiens) (UniProt Q13133); assay: ATG_LXRa_TRANS: Attagene TRANS-FACTORIAL HepG2 Assay for human Liver X Receptor alpha (LXRa) (AID 2282980); details: HepG2 Attagene TRANS reporter, LXRa transactivation
Summary of the method: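 Chemical-induced reporter mRNA measured by RT-PCR with fluorescent labelling and capillary electrophoresis after 24 h dosing of transiently transfected HepG2 cells expressing exogenous NR-Gal4 chimeras; increases scored against DMSO baseline.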

[19] = biological target: Estrogen receptor (Homo sapiens) (UniProt P03372); assay: ATG_ERa_TRANS: Attagene TRANS-FACTORIAL HepG2 Assay for human Estrogen Receptor alpha (ERa) (AID 2282970); details: HepG2 Attagene TRANS ERa GAL4 reporter, mRNA
Sequence of Estrogen receptor (Homo sapiens) (P03372 whole entry, looked up, the tested form may be a part): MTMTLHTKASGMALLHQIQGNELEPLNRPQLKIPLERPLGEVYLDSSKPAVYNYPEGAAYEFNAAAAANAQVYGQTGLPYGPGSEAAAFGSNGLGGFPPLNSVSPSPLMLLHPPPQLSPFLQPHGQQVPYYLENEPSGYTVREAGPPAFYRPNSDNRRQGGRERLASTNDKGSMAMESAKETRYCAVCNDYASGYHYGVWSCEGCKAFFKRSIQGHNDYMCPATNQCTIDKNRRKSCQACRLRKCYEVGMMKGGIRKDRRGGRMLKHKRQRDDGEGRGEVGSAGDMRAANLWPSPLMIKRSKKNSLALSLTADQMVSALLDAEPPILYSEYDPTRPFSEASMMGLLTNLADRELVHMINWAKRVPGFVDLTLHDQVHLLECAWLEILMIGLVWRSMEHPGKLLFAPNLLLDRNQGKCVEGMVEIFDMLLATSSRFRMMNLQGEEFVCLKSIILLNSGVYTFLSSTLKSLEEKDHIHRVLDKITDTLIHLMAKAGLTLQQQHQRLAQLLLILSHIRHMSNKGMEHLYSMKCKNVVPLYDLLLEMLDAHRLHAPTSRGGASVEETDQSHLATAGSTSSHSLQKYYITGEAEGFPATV
Summary of the method: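 Reporter transcripts were measured 24 h after dosing by RT-PCR with fluorescent primer extension and capillary electrophoresis. The system is transiently transfected HepG2 expressing exogenous NR-Gal4 chimeras driving GAL4-UAS reporters; DMSO is the baseline.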

In the case of `COP(=O)(OC)C(O)C(Cl)(Cl)Cl` (stereo not given), the outcome [1] is reported as “inactive”, the AC50 [2] is reported as 50 µM (active) and the outcome [3] is reported as “inactive”. For the same compound, the outcome [4] was “inactive”, the AC50 [5] was 39.7 µM (active) and the outcome [6] was “inactive”. For the same compound, the outcome [7] was “inactive”, the outcome [8] was “inactive” and the outcome [9] was “inactive”. For the same compound, the outcome [10] was “inactive”, the AC50 [11] was 92.4 µM (active) and the outcome [12] was “inactive”. The outcome [13] was “inactive”.
For `FC(F)C(F)(F)OCC(Cn1cncn1)c1ccc(Cl)cc1Cl` (stereo not given), the outcome [1] was “inactive”, the AC50 [2] was 37.3 µM (active) and the AC50 [5] was 75.8 µM (active). The outcome [6] was “inactive”, the outcome [11] was “inactive” and the outcome [14] was “inactive”. The outcome [15] was “inactive”.
With `COc1ccc(C(=CC(=O)N2CCOCC2)c2ccc(Cl)cc2)cc1OC` the outcome [1] was “inactive”, the AC50 [2] was 11.4 µM (active) and the outcome [4] was “inactive”. The outcome [5] was “inactive”, the outcome [16] was “inactive” and the outcome [6] was “inactive”. For the same compound, the outcome [7] was “inactive”, the outcome [17] was “inactive” and the outcome [8] was “inactive”. For the same compound, the outcome [10] was “inactive”, the outcome [18] was “inactive” and the outcome [11] was “inactive”. The outcome [12] was “inactive” and the outcome [14] was “inactive”.
For `COc1cc(OC)nc(Sc2cccc(Cl)c2C(=O)O)n1`, the outcome [1] was “inactive”, the outcome [2] was “inactive” and the outcome [3] was “inactive”. For the same compound, the outcome [4] was “inactive”, the outcome [5] was “inactive” and the outcome [8] was “inactive”. For the same compound, the outcome [9] was “inactive”, the outcome [11] was “inactive” and the outcome [14] was “inactive”. The outcome [13] was “inactive” and the outcome [15] was “inactive”.
With `Nc1nc(N)nc(NC2CC2)n1` the outcome [1] was “inactive”, the outcome [4] was “inactive” and the outcome [5] was “inactive”. For the same compound, the outcome [6] was “inactive”, the outcome [8] was “inactive” and the outcome [9] was “inactive”. For the same compound, the outcome [10] was “inactive”, the outcome [11] was “inactive” and the outcome [14] was “inactive”. The outcome [13] was “inactive” and the outcome [15] was “inactive”.
In the case of `CC[C@H](C)[C@H]1O[C@]2(C=C[C@@H]1C)C[C@@H]1C[C@@H](C/C=C(\C)[C@@H](O[C@H]3C[C@H](OC)[C@@H](O[C@H]4C[C@H](OC)[C@@H](NC)[C@H](C)O4)[C@H](C)O3)[C@@H](C)/C=C/C=C3\CO[C@@H]4[C@H](O)C(C)=C[C@@H](C(=O)O1)[C@]34O)O2`, the outcome [1] is reported as “inactive”, the outcome [2] is reported as “inactive” and the outcome [3] is reported as “inactive”. For the same compound, the outcome [19] was “inactive”, the outcome [5] was “inactive” and the outcome [6] was “inactive”. The outcome [7] was “inactive”, the outcome [11] was “inactive” and the outcome [12] was “inactive”. The outcome [13] was “inactive”.
With `CCC(=O)Nc1ccc(Cl)c(Cl)c1` the outcome [1] was “inactive”, the outcome [2] was “inactive” and the outcome [3] was “inactive”. The outcome [5] was “inactive”, the outcome [16] was “inactive” and the outcome [6] was “inactive”. For the same compound, the outcome [7] was “inactive”, the outcome [17] was “inactive” and the outcome [11] was “inactive”. The outcome [12] was “inactive”, the outcome [14] was “inactive” and the outcome [13] was “inactive”. The outcome [15] was “inactive”.
In the case of `CCCCSP(=O)(SCCCC)SCCCC`, the AC50 [1] is reported as 13 µM (active), the AC50 [2] is reported as 12 µM (active) and the outcome [3] is reported as “inactive”. For the same compound, the outcome [5] was “inactive”, the outcome [6] was “inactive” and the outcome [7] was “inactive”. For the same compound, the outcome [9] was “inactive”, the outcome [10] was “inactive” and the outcome [11] was “inactive”. The outcome [13] was “inactive” and the outcome [15] was “inactive”.
